From the supplement of paper PMC12636033
± gives the standard deviation of the averaged measurements. Whole data set: some 33,000 sequences, median “E-score (rank enrichment, -0.5 to 0.5)” near -0.0028, cut for the highest 2% near 0.23. The entries come from a sample that favours the highest values as a whole.

Tested on: 2Sb-muMax20 (muMax20 with two 1,3-bis(methyl)benzene Cys staples, A13C/A17C and Q88C/A92C, C-terminal Lys)
Test: PBM 8-mer E-score (E-score (rank enrichment, -0.5 to 0.5)); higher = stronger preferential binding
Description: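 Protein binding microarray (universal PBM chip covering all 10-mers in fixed probe flanks) with chemically synthesized human Max(13-93) bHLH-LZ analogs (not full-length Max) bearing noncanonical residues (hArg, Tha, Aib, Nle at 65) and aromatic Cys staples. Read-out per 8-mer (and its reverse complement): E-score (rank-based enrichment, -0.5 to 0.5) and Z-score of median probe intensity.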

Sequence | PBM 8-mer E-score
ATACACAG | 0.0629 ± 0.073
AGGGGTTG | 0.266 ± 0.068
AGGCATAG | 0.017 ± 0.038
GATGAATC | 0.06 ± 0.071
AGAGCCAT | -0.0498 ± 0.022
ATCTACTA | 0.243 ± 0.026
AATAAAAT | 0.0858 ± 0.023
AAATACCT | 0.11169 ± 4.2e-05
GCAGAAAA | 0.0213 ± 0.046
CATAGATA | 0.277 ± 0.041
AAAACCCA | 0.145 ± 0.034
GTCAATAA | 0.075 ± 0.025
ACCCAAGG | 0.0572 ± 0.07
GTGGGGGA | 0.0894 ± 0.033
AATACGGA | 0.0895 ± 0.071
AATTTGAT | -0.0177 ± 0.068
AAAAGGCA | 0.0454 ± 0.064
GAAGGGGC | 0.128 ± 0.0016
CATAAAAG | 0.00379 ± 0.14
CACTCCGG | -0.0338 ± 0.0072
ATTATACC | 0.237 ± 0.011
CACACCTC | 0.11 ± 0.0036
CCGTAACC | -0.243 ± 0.07
ACGTTATC | 0.0764 ± 0.057
TAAGATAA | 0.0702 ± 0.044

Sequence | PBM 8-mer E-score
CATGTGGG | 0.193 ± 0.0078
ATGTAAGA | 0.104 ± 0.011
CCCTGAGC | 0.0168 ± 0.058
GGCCCCAA | 0.134 ± 0.045
ACGGACAA | 0.0365 ± 0.0016
ACGTGGCT | 0.291 ± 0.048
GCCGCCCC | 0.0256 ± 0.14
CTACATTC | 0.0832 ± 0.066
ACGGAGCA | 0.0531 ± 0.012
TATCCAAA | 0.103 ± 0.028
AATGGCGG | -0.0858 ± 0.063
CGCATGCA | 0.171 ± 0.028
TACATTAA | 0.25 ± 0.03
AGTACGTG | 0.0987 ± 0.039
AGACAAAA | -0.00983 ± 0.042
CAATGCAA | 0.0811 ± 0.012
ATATCTTA | 0.124 ± 0.0016
ATCCCCTA | 0.2799 ± 0.00079
GCCCCGCA | 0.0269 ± 0.056
AAAGTGTA | 0.185 ± 0.019
TAACGGAA | 0.149 ± 0.021
AGTACCCC | 0.129 ± 0.038
ACTCCCAA | 0.141 ± 0.025
ATCTTACA | 0.075 ± 0.012
TAACGATA | 0.261 ± 0.025

Sequence | PBM 8-mer E-score
CCCACTTA | 0.2675 ± 0.00044
AACCCCCA | -0.318 ± 0.021
CCATCGCG | 0.124 ± 0.044
AGAGACCA | 0.0299 ± 0.014
TGAGACAA | 0.109 ± 0.058
AAGTTTAT | 0.263 ± 0.011
GTCTTCAC | -0.127 ± 0.079
ATTCTGAA | 0.0149 ± 0.024
AAAATATG | 0.143 ± 0.05
AGAAATGA | -0.0864 ± 0.0095
CATGCCCG | 0.114 ± 0.033
AATAAGTG | 0.17 ± 0.066
AAACCTAG | 0.000475 ± 0.031
AAGACACG | 0.23 ± 0.029
ACCCTCTG | -0.181 ± 0.025
CACAACAC | 0.219 ± 0.035
TTAATTAA | 0.281 ± 0.08
ATGCGGGC | -0.00019 ± 0.029
ATTATAAC | 0.306 ± 0.0034
GAGACCCA | -0.107 ± 0.056
ACCTATAC | 0.0485 ± 0.061
ATATGGAA | 0.0497 ± 0.036
ACTTACTC | 0.0212 ± 0.036
GATATTAA | 0.123 ± 0.014
CGCTACTC | -0.172 ± 0.031

Sequence | PBM 8-mer E-score
CAGTTTGA | -0.0513 ± 0.03
ATGGAAGG | -0.00186 ± 0.021
CTTGATTA | 0.159 ± 0.039
CCCCACCC | 0.282 ± 0.076
AACAGCGA | -0.213 ± 0.047
AAGTATAT | 0.136 ± 0.0036
AAGCCAAA | -0.0671 ± 0.036
AATAGCTC | 0.0405 ± 0.046
GTTTCTGA | 0.0103 ± 0.029
AGTAGCAC | 0.0432 ± 0.033
AGTATTAG | 0.147 ± 0.0055
CCATGTAG | 0.172 ± 0.0065
CTCCCCAG | 0.162 ± 0.085
TATAGGGA | -0.0259 ± 0.048
CCTTTATA | 0.0289 ± 0.054
TACCCCTA | 0.316 ± 0.0051
ATTAATTC | 0.105 ± 0.042
AGGGGGTG | -0.116 ± 0.099
AAGTACGC | 0.0498 ± 0.026
AGGGCGGA | -0.228 ± 0.016
ATTGGGGG | 0.0136 ± 0.03
ACCCAAGA | 0.0956 ± 0.071
ACTATATG | 0.143 ± 0.052
ACCACGCG | 0.283 ± 0.02
CGTGGGGA | 0.0752 ± 0.016

Sequence | PBM 8-mer E-score
ATTGAAGC | 0.00997 ± 0.0075
ATAAACAT | 0.246 ± 0.014
CATCGGAC | -0.165 ± 0.033
GCCATCAC | -0.154 ± 0.0083
ATTACGAG | 0.164 ± 0.013
ACCGCCGG | -0.212 ± 0.076
ATTAGTCA | 0.172 ± 0.041
ATAAATTG | 0.165 ± 0.082
CTGTATTA | -0.0311 ± 0.058
ACTATATC | 0.271 ± 0.019
ACACATGT | 0.334 ± 0.0089
ACATGTAA | 0.217 ± 0.026
CTCCCCTC | 0.147 ± 0.072
CGGGATTA | 0.032 ± 0.017
GCTGCACA | -0.179 ± 0.029
CTATGATA | 0.0532 ± 0.035
AATAATGT | 0.283 ± 0.0037
CTGTTTAA | 0.0361 ± 0.028
AACAAGCT | 0.0609 ± 0.024
ACAGAAAC | 0.126 ± 0.0055
CGCTGACA | -0.122 ± 0.0063
ATTTGGGC | 0.102 ± 0.069
AGGAGGGG | 0.297 ± 0.06
AACCCTCC | -0.0982 ± 0.073
GATGGCAA | 0.242 ± 0.012

Sequence | PBM 8-mer E-score
CCTTGTTC | -0.00956 ± 0.048
AAAATCAC | 0.28 ± 0.019
CGTGGGTA | 0.00707 ± 0.0098
CAAACGGA | -0.0945 ± 0.0024
CTCATTAA | 0.154 ± 0.064
AAAATCCA | 0.232 ± 0.0091
CAAATACA | 0.23 ± 0.0088
GACATATA | 0.0756 ± 0.061
AACGTATA | 0.251 ± 0.032
AAGTATGT | 0.0914 ± 0.0063
ACCCCAAT | 0.344 ± 0.025
ACATGCAG | 0.037 ± 0.07
GCGTAAAC | 0.0507 ± 0.016
CATACAGA | -0.0476 ± 0.0072
CAGTCTGG | -0.18 ± 0.038
ACAACAAG | 0.259 ± 0.0048
ACATTCTC | -0.0346 ± 0.019
CGGGGGTA | 0.0309 ± 0.084
GCAGCTAC | -0.158 ± 0.016
TACAATAA | 0.331 ± 0.05
CCGAGCCA | -0.115 ± 0.0049
AGCGTGGC | -0.119 ± 0.04
ATTTGAGA | 0.152 ± 0.034
ATAACTTC | 0.1632 ± 0.00065
GTCTTCTA | 0.00543 ± 0.00074

Sequence | PBM 8-mer E-score
GGCTCCGA | -0.22 ± 0.014
AATAGGGA | 0.23 ± 0.0053
AGCAGATC | -0.143 ± 0.068
TGCATGCA | 0.132 ± 0.01
GTTTGAGA | -0.0465 ± 0.092
ACGTGGGA | 0.203 ± 0.044
CCAACGCC | -0.0186 ± 0.026
ACTATCGC | 0.097 ± 0.036
CAGGGGGG | -0.241 ± 0.072
AATTAAAG | 0.133 ± 0.025
TAGGTATA | 0.138 ± 0.011
AGCATTAC | -0.0652 ± 0.011
ACCGTGAG | -0.24 ± 0.025
CAATCACG | 0.231 ± 0.021
ATATACTC | 0.173 ± 0.053
AAGTTTAG | 0.193 ± 0.079
ATGAAATC | 0.137 ± 0.039
TGCTAGCA | 0.245 ± 0.069
AAAGAATG | 0.0117 ± 0.014
CCTGAAAC | -0.0931 ± 0.062
ATGTAATA | 0.236 ± 0.065
CAATTGGA | 0.105 ± 0.079
